Experimental data published in PubChem BioAssay.
Calls of active or inactive are those of the source.

Assays:
Albumin (Bos taurus) = Albumin (Bos taurus) (UniProt P02769); assay: compounds binding labelled BSA control protein – biochemical, small-molecule microarray, Alexa647 label, 635/667 nm fluorescence, artefact control for SMM control protein annotation, profiling panel (AID 1118); details: BSA-A647 binding, fluorescence 635 nm, higher = more signal;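 note: score merges 667 nm emission intensity and signal-to-noise per printed compound spot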
[1] = probe aXIP binding to arrayed compounds – biochemical, NeuroSMM set, 635/667 nm fluorescence, primary screen (AID 1119); details: small-molecule microarray, higher = more signal, called active from +8 up or from −8 down;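 note: probe is the protein aXip251-270 applied at 1 µg/mL to compound-printed slides; binding of probe to printed compounds measured as 667 nm fluorescence plus signal to noise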
[2] = probe aNOTCH3 binding on compound microarray – biochemical, small-molecule microarray, 635/667 nm fluorescence, primary screen (AID 1120); details: higher = more signal;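 note: probe is a biotin-tagged antibody raised against NOTCH3 rather than NOTCH3 protein; score merges spot fluorescence near 667 nm with spot signal to noise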
[3] = probe aNOTCH2 binding on compound microarray – biochemical, small-molecule microarray, 635/667 nm fluorescence, primary screen (AID 1121); details: higher = more signal;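 note: score merges feature fluorescence read at 667 nm with its signal to noise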
[4] = target: Carbonic anhydrase 2 (Homo sapiens) (UniProt P00918); assay: compounds binding carbonic anhydrase 2 – biochemical, small-molecule microarray, Alexa647-labelled CAII, profiling panel (AID 1122); details: CAII-A647 binding fluorescence, higher = more signal
[5] = COS7 lysate on small-molecule microarray, probe aHis, 635 nm (AID 1123); details: COS7 cell lysate, fluorescence, higher = more signal;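 note: z-score combines 667nm fluorescence intensity with signal-to-noise per printed compound spot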
[6] = probe aLAP1 signal on lysate-treated microarray – cell lysate, small-molecule microarray, COS7 lysate, primary screen (AID 1124); details: probe aLAP1, fluorescence, higher = more signal;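 note: lysate comes from COS7 cells expressing LAP1 and is applied at 0.3 µg/mL; score merges spot fluorescence near 667 nm with signal-to-noise over triplicate slides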
Sam68 (KHDRBS1) = assay: compounds binding KHDRBS1 protein – biochemical, small-molecule microarray, 635 nm fluorescence, primary screen (AID 1125); details: higher = more signal;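 note: score merges 667 nm channel intensity with signal to noise over triplicate slides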
[7] = system: Chordin-like protein 2 (CHRDL2); assay: compounds binding chordin-like 2 – biochemical, small-molecule microarray, 635 nm fluorescence, primary screen (AID 1126); details: fluorescence 635 nm, higher = more signal;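 note: printed compound slides probed with Chrdl2 protein at 4 µg/mL for 1 h at 4 C; score merges 667 nm emission intensity with signal to noise over three replicate slides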
[8] = target: Concanavalin-A (Canavalia ensiformis) (UniProt P02866); assay: compounds binding concanavalin A lectin – biochemical, small-molecule microarray, Alexa647 label, 635 nm, artefact control for SMM control protein annotation, primary screen (AID 1127); details: ConA-A647 binding fluorescence, higher = more signal;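 note: z combines 667 nm emission intensity with signal-to-noise across three replicate slides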
[9] = compounds binding Alexa647 anti-His antibody – biochemical, small-molecule microarray, 635 nm fluorescence, artefact control for SMM control protein annotation, primary screen (AID 1128); details: higher = more signal;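 note: score merges feature fluorescence with signal-to-noise for each printed compound spot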
[10] = system: Human papillomavirus type 1a E7 protein (residues 1-88); assay: HPV1a E7 small-molecule binders, primary screen, biochemical, small-molecule microarray, residues 1-88, 635 nm (AID 1129); details: small-molecule microarray binding, fluorescence 635 nm; higher = more signal
[11] = target: Focal adhesion kinase 1 (Homo sapiens) (UniProt Q05397); assay: PTK2 protein binding on printed compound slides – biochemical, small-molecule microarray, 635/667 nm fluorescence, BSA, DTT, primary screen (AID 1130); details: 635 nm fluorescence, higher = more signal;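 note: composite of spot emission at 667 nm and signal to noise over triplicate slides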
[12] = system: Fibrinogen (Alexa647-labelled); assay: Alexa647-fibrinogen binding to printed small molecules – biochemical, small-molecule microarray, 635/667 nm fluorescence, artefact control for SMM control-protein annotation, profiling panel (AID 1131); details: fibrinogen-A647 binding fluorescence, higher = more signal;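 note: z-score merges 667 nm fluorescence with per-spot signal-to-noise over triplicate slides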
[13] = target: Follistatin (Homo sapiens) (UniProt P19883); assay: FST protein binding to printed compounds – biochemical, small-molecule microarray, 635/667 nm fluorescence, primary screen (AID 1132); details: 635 nm fluorescence, higher = more signal
[14] = target: Fibroblast growth factor 2 (Homo sapiens) (UniProt P09038); assay: basic fibroblast growth factor binding to printed compounds – biochemical, small-molecule microarray, 635/667 nm fluorescence, primary screen (AID 1133); details: FGF2, fluorescence 635/667, higher = more signal
[15] = JC-1 mitochondrial potential readout, lung cancer cells – cell-based, A549, JC-1 fluorescence, basal, 24 h, 100 nL, profiling panel (AID 1138); details: higher = more signal;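 note: A549 lung adenocarcinoma cells under basal conditions with no added stimulus; test concentration not given here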
Lefty1 = Lefty1 protein binding to printed compounds – biochemical, small-molecule microarray, 635/667 nm fluorescence, primary screen (AID 1139); details: fluorescence 635/667, higher = more signal
[16] = system: wheat germ agglutinin (Triticum aestivum), Alexa647-labelled; assay: Alexa647-WGA lectin binding to printed small molecules – biochemical, small-molecule microarray, 635/667 nm fluorescence, artefact control for SMM control-protein annotation, profiling panel (AID 1140); details: WGA-A647 binding, 635 nm fluorescence, higher = more signal;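 note: score merges 667 nm feature emission with signal to noise over triplicate slides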
[17] = target: Luciferin 4-monooxygenase (Photinus pyralis) (UniProt P08659); assay: inhibition of purified Photinus pyralis luciferase – biochemical, luminescence, purified enzyme, 2006 set, primary screen (AID 1141); details: purified firefly luciferase, SteadyGlo luminescence, 30 min; higher = more signal, called active from +8 up or from −8 down;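 note: cell-free assay with purified firefly luciferase at 100 ng per well in PBS; test concentration not given here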
Luciferin 4-monooxygenase (Photinus pyralis), sequence (P08659 whole entry, looked up): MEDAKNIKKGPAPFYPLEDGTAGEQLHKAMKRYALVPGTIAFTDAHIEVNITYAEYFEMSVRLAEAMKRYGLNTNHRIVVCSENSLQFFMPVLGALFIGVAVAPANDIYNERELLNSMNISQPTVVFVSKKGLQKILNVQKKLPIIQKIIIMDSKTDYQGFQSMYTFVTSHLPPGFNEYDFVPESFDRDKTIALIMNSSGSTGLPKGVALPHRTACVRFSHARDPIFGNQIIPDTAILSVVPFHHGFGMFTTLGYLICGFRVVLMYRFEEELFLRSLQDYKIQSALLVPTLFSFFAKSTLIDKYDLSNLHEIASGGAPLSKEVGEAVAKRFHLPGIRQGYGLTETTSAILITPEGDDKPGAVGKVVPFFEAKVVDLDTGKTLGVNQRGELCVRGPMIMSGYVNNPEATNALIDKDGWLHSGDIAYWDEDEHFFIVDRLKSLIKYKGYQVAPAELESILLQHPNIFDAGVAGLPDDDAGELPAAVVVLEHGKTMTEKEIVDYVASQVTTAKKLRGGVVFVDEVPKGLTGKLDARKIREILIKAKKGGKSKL

Follistatin (Homo sapiens), sequence (P19883 whole entry, looked up): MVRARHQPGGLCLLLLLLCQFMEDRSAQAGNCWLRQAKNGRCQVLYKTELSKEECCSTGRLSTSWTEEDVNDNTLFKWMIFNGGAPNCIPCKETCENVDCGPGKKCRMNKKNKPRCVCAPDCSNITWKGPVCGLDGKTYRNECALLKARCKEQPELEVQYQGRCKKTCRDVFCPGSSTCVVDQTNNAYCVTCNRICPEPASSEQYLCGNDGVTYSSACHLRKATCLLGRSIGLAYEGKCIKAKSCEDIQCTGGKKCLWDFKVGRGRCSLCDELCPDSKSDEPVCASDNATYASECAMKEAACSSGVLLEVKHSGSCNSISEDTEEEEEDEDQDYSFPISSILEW
Focal adhesion kinase 1 (Homo sapiens), sequence (Q05397 whole entry, looked up): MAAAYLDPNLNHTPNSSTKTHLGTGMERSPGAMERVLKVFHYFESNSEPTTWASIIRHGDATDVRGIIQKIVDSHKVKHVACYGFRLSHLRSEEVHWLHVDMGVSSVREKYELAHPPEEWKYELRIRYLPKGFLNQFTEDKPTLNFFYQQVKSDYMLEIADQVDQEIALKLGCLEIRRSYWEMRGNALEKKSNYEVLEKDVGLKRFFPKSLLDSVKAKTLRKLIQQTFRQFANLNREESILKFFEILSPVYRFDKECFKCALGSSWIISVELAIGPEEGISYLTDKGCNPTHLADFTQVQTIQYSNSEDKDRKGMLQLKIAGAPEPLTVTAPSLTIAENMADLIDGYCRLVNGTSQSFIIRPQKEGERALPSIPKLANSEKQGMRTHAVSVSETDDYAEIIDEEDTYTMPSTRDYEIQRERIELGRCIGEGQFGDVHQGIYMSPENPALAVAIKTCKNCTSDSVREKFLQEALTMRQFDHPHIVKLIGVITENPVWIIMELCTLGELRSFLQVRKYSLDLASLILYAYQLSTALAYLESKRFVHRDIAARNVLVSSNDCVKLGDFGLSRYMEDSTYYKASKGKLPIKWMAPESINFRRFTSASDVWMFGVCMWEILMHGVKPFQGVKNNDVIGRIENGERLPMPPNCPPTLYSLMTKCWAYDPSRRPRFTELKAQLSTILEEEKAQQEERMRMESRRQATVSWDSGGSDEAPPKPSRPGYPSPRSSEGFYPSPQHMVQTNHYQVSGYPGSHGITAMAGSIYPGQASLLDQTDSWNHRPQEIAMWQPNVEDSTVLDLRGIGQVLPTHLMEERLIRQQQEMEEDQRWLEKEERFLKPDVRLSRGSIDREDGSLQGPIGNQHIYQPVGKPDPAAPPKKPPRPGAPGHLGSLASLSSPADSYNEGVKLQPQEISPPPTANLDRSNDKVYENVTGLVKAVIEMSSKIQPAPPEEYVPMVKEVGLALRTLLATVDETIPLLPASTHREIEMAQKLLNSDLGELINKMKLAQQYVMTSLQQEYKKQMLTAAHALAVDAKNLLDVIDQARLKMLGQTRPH
Albumin (Bos taurus), sequence (P02769 whole entry, looked up): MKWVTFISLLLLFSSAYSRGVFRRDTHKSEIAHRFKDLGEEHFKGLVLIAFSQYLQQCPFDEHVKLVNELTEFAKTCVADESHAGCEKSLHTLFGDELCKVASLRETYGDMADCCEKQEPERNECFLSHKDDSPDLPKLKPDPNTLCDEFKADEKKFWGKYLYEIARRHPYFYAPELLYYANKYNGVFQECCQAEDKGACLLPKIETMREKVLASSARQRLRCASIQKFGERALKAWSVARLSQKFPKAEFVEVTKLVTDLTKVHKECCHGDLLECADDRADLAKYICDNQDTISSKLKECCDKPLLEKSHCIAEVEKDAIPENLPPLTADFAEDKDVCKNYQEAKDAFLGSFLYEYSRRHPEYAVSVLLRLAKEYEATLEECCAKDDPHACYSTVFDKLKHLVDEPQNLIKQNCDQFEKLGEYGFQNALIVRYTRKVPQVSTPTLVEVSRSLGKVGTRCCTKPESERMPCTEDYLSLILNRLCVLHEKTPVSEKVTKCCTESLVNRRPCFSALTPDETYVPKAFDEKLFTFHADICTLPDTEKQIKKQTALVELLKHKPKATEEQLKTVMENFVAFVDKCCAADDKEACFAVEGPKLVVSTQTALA
Concanavalin-A (Canavalia ensiformis), sequence (P02866 whole entry, looked up): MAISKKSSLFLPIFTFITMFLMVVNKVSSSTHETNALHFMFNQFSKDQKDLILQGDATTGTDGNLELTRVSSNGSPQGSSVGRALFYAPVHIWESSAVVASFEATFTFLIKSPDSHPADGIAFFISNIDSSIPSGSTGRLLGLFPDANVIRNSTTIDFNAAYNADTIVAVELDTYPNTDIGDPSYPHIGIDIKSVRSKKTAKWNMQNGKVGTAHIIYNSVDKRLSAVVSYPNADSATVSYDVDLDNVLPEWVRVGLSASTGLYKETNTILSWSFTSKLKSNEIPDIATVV
Fibroblast growth factor 2 (Homo sapiens), sequence (P09038 whole entry, looked up): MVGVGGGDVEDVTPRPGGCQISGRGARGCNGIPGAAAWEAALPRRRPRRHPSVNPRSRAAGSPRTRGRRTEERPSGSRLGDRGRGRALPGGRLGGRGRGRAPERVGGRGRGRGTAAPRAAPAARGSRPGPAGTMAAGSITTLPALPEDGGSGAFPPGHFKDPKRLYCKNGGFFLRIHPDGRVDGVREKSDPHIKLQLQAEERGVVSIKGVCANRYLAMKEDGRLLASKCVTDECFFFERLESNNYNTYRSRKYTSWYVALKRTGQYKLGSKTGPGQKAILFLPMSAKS

Row | SMILES | composite z-score (Albumin (Bos taurus)) | composite Z-score [1] | composite z-score [2] | composite z-score [3] | composite z-score [4] | composite z-score [5] | composite z-score [6] | composite z-score (Sam68 (KHDRBS1)) | composite z-score [7] | composite z-score [8] | composite z-score [9] | composite z-score [10] | composite z-score [11] | composite z-score [12] | composite z-score [13] | composite z-score [14] | z-score [15] | composite z-score (Lefty1) | composite z-score [16] | z-score [17]
1 | CCOC(=O)C1=CC[C@@H](c2ccccc2Cl)N(S(=O)(=O)c2ccc(C)cc2)[C@H]1c1cccc(OC)c1 | 0.453 | -0.161 (inactive) | -0.014 | -0.115 | 0.304 | 0.878 | -0.151 | 0.371 | -0.0126 | 0.577 | 0.413 | 1.05 | 0.1 | 0.737 | 0.176 | 0.0652 | 0.0495 | -0.0177 | 0.54 | 0.658 (inactive)
2 | COC(=O)[C@@]1(CCC(=O)OC(C)(C)C)N=C(c2ccc(OCCCO)cc2)O[C@H]1c1ccccc1CN=[N+]=[N-] | -0.0515 | 0.69 (inactive) | -0.0984 | -0.0786 | 0.743 | 1.41 | 0.348 | -0.126 | -0.141 | 0.855 | 0.656 | 0.0163 | -0.0599 | 0.0201 | 0.663 | 0.442 | 0.895 | -0.756 | 0.249 | -0.488 (inactive)
3 | CCOC(=O)C1=CC[C@@H](c2ccccc2)N(S(=O)(=O)c2ccc(C)cc2)[C@H]1C#N | 0.721 | 0.718 (inactive) | 0.213 | 0.0362 | 0.76 | 1.67 | 0.254 | 1.2 | -0.232 | 1.15 | 0.806 | 1.2 | 0.721 | 0.986 | -0.33 | -0.162 | -0.604 | -0.565 | 0.517 | -0.227 (inactive)
4 | CCN(CC)c1ccc(N2CC=CC34O[C@@H]5C=CCOC(=O)[C@@H]5[C@H]3C(=O)N(CCCO)[C@@H]4C2=O)cc1 (stereo not given in full) | -0.997 | 0.547 (inactive) | -0.0971 | -0.14 | 0.862 | 1.4 | -0.39 | 0.425 | -0.773 | -1.74 | 1.53 | -1.05 | -0.0534 | -0.973 | -0.658 | -0.576 | -0.125 | -0.923 | -0.245 | -0.803 (inactive)
5 | C=CCC(OC(C)=O)[C@@H]1[C@@H](N(Cc2ccc(-c3cccc(C(F)(F)F)c3)o2)C(=O)Cc2ccc(OC)cc2)c2cc(OCCCO)ccc2N1C(=O)c1ccc2ccccc2n1 (stereo not given in full) | -0.739 | -0.117 (inactive) | -0.0311 | -0.0956 | -0.165 | 0.516 | -0.136 | -1.29 | 0.763 | -0.388 | 0.292 | -1.64 | -0.236 | -0.665 | 0.767 | -0.149 | -0.448 | 0.0089 | 0.113 | 0.471 (inactive)
6 | C[C@H]1C2[C@H](Cc3ccccc3)NC(=O)[C@]23C(=O)NCC(=O)N2CCC[C@H]2C(=O)NC/C=C\C/C=C/C3[C@@H]2O[C@]12C (stereo not given in full) | -0.674 | -0.403 (inactive) | 0.155 | -0.176 | 0.718 | -0.981 | -0.632 | -0.158 | 0.486 | -0.351 | -0.151 | -0.0402 | -0.258 | -0.454 | 0.278 | 1.1 | 0.546 | 0.0393 | -0.121 | -1.25 (inactive)
7 | O=C1O[C@H](c2ccccc2)[C@H](c2ccccc2)N2[C@H]1[C@@H](C(=O)NC[C@H](O)c1ccccc1)[C@]1(C(=O)Nc3ccc(C#CCCO)cc31)[C@H]2c1ccccc1OCCO | 0.695 | 1.27 (inactive) | -0.0581 | -0.0666 | 0.597 | 2.38 | 0.728 | 1.29 | -0.189 | 1.02 | 1.6 | 1.18 | 0.746 | 0.812 | 1.1 | 0.419 | -0.223 | 1.39 | 0.593 | 0.597 (inactive)
8 | CCCCCN1CC=CC23O[C@@H]4C=CCOC(=O)[C@@H]4[C@H]2C(=O)N(CCCCCO)[C@@H]3C1=O (stereo not given in full) | 0.994 | 0.358 (inactive) | -0.137 | -0.146 | 0.854 | 0.263 | 0.0344 | -0.172 | -1.31 | -0.56 | 0.584 | -0.465 | 0.0875 | -1.87 | -0.232 | -0.486 | -0.465 | 0.604 | 0.0764 | 0.517 (inactive)
9 | COCCOC(=O)N1C(=O)[C@@]2(c3cc(C#CC4(O)CCCCCC4)ccc31)[C@H](C(=O)NC[C@H](O)c1ccccc1)[C@H]1C(=O)O[C@H](c3ccccc3)[C@H](c3ccccc3)N1[C@@H]2c1ccc(O)cc1 | 0.456 | -0.275 (inactive) | -0.0362 | -0.0846 | 0.618 | 1.51 | 1.42 | 1.16 | -0.112 | 1.09 | 1.39 | 1.18 | 0.392 | 0.721 | 0.37 | 0.774 | 0.139 | 0.439 | 0.721 | -0.474 (inactive)
10 | CC(C)CNC(=O)[C@@H]1c2ccccc2C(=O)N(CC23CC4CC(CC(C4)C2)C3)[C@H]1c1ccc(CO)cc1 | 0.486 | 0.642 (inactive) | -0.004 | -0.14 | 0.132 | 1.74 | 0.0747 | 0.985 | -0.284 | 1.07 | 1.94 | 1.14 | 0.257 | 0.592 | 0.466 | -0.0903 | 0.47 | 0.366 | 0.674 | 1.27 (inactive)
11 | C=C(CCCC)/C(=C/C[C@H](OC(C)=O)c1cccc(OCCO)c1)c1cc(C(=O)OC)ccc1OC | 0.387 | -0.822 (inactive) | -0.21 | -0.132 | 0.355 | -0.148 | 0.147 | 0.302 | -0.149 | -0.795 | -0.799 | -0.426 | -0.325 | 0.33 | 0.0088 | 0.261 | 3.6 | 0.283 | 0.635 | -1.64 (inactive)
